# HTT ATP protect: protects HTT-Q103 PC12 cells, measured by ATP. PC12 HTT-Q103 induced, cytoprotection, ATP luminescence, 40 h. Potency, µM (highest dose often 56.4 µM), for inactives: cytoprotection (ATP increase), hits mostly activators. 230,000 tested, 0.14% active; further: potency means the concentration at half of the fitted maximal effect; % of control where 0% means no effect; nearly all actives have a fitted effect of over 45% in size
#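 Compounds were screened for protection of PC12 cells against cell death after tebufenozide induction (100 nM final) of mutant Huntingtin exon 1 (Q103) fused to GFP.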
# FBPA coupling cs: coupling enzyme interference in Giardia aldolase counter-screen; coupling enzyme system counterscreen, AmpLite Red fluorescence; activity change, negative = inhibition, % at 58.2 µM, hits read low; 290,000 tested, 0.67% active; AID 2472; in the data active means activity change below about -30%; further: on the % scale 0 is the no-effect control and ±100 the full control effect
#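 Fluorescence at 525 nm excitation and 598 nm emission measured inhibition of the coupled detection system without aldolase. Compounds (at 57.5 uM final) were preincubated 10 min at room temperature with coupling enzyme reagent before a 20 min substrate/AmpLite Red step.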
# RGS12 GoLoco inh: inhibitors of human Gai1-RGS12 GoLoco interaction (red fluorophore); 230,000 tested, 0.44% active; Potency, µM (highest dose often 61.6 µM), inactives show at the highest dose activity, negative = inhibition, usual class: inhibitors; Gai1:RGS12 GoLoco peptide FP, rhodamine, 10 min; P63096; active means well fitted inhibition curve with a large enough effect, not every such curve was filed as active; inactive means no such curve, though single readings can be large or run the other way; further: potency means the concentration at half of the fitted maximal effect; on the % scale 0 is the no-effect control and ±100 the full control effect; nearly all actives have a fitted effect of over 30% in size
# HTT aggregate: reduces HttQ103-GFP aggregates in PC12 cells | 220,000 tested, 1.1% active | AID 1688 | PC12 HttQ103-GFP aggregates, Acumen cytometry, 40 h | Potency, µM (highest dose often 46.1 µM), inactives show at the highest dose activity change, negative = inhibition, most hits filed as inhibitors; further: potency means the concentration at half of the fitted maximal effect; on the % scale 0 is the no-effect control and ±100 the full control effect; nearly all actives have a fitted effect of over 60% in size
#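 Using laser scanning cytometry, GFP-positive aggregates were counted after lysis of PC12 cells induced with 100 nM tebufenozide to express HTT exon 1 Q103–GFP. Compounds were tested in titration.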
# JMJD2E inh: inhibitors of human JMJD2E histone demethylase. JMJD2E catalytic domain, FDH-coupled NADH fluorescence (FDH is formaldehyde dehydrogenase). Potency, µM (highest dose often 57.1 µM), inactives show at the top dose activity change, negative = inhibition, most hits filed as inhibitors. 230,000 tested, 1.6% active. AID 2147; active means well fitted inhibition curve with a large enough effect, not every such curve was filed as active; inconclusive means small, poorly fitted or top-dose-only effect, or another doubt; inactive means no such curve, though single readings can be large or run the other way;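 further: potency means the concentration at half of the fitted maximal effect; 0% = wells with enzyme and -100% = buffer wells without enzyme; nearly all actives have a fitted effect of over 50% in size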
# Target sequence (B2RXH2 1-337 limits assumed): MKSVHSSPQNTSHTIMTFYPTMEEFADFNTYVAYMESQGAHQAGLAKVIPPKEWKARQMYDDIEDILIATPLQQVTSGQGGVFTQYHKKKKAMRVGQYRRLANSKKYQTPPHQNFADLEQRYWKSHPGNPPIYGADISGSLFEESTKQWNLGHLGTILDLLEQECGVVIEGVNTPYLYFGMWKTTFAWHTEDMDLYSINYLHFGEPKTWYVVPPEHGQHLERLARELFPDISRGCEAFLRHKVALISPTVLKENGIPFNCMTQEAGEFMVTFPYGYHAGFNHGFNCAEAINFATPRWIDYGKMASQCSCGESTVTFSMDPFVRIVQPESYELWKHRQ
# VDR inhibitor: inhibitors of human vitamin D receptor; P11473; VDR-SRC2-3 peptide fluorescence polarization, 2 h; Potency, µM, for the others: max response, negative = inhibition, usual class: inhibitors; 400,000 tested, 0.93% active; further: potency means the concentration at half of the fitted maximal effect; on the % scale 0 is the no-effect control and ±100 the full control effect
# Target sequence (P11473 whole entry, looked up): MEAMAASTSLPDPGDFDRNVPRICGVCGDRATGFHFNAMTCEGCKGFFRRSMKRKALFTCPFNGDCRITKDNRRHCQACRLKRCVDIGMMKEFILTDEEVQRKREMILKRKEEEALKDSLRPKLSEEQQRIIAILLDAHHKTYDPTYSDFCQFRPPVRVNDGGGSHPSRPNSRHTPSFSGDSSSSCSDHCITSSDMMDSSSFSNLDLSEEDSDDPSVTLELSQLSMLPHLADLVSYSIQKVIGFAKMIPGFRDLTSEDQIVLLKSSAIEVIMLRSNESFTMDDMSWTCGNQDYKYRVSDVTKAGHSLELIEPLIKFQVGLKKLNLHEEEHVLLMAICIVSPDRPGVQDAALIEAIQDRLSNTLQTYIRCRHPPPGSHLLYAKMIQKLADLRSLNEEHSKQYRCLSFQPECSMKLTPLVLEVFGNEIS
#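 Fluorescence polarization assay measuring small-molecule disruption of VDR binding to the coregulator peptide SRC2-3. Compounds were pin-transferred (23 nl) into the reagent mix and incubated 2 h at room temperature before reading.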
# * = called active by the depositor; ? = inconclusive; . = no result given; ! = a repeat was not active; [ ] = another dose, or the depositor's remark. Hits are enriched below; roughly 2.3% of the tested compounds scored in any of these assays. Unless noted, the call rests on the fitted dose curve; in most records, active means well fitted curve in the direction sought with a large enough effect; inconclusive means small, poorly fitted or top-dose-only effect, or another doubt; inactive means no such curve, though single readings can be large; an effect the other way counts as inactive or inconclusive.
SMILES,HTT ATP protect,FBPA coupling cs,RGS12 GoLoco inh,HTT aggregate,JMJD2E inh,VDR inhibitor
OCC1CCCCN1C(=S)Nc1cccc(Cl)c1 (stereo unspecified),-36%,0,16%,-11%[9.22 µM],11%,-8%
Cc1ccc(OCc2cc(C(=O)N(C)CCc3nc4ccccc4[nH]3)no2)cc1C,.,-1,.,.,.,-2%
Oc1ccccc1C=Nc1cccc2ccccc12,.,-2,.,.,.,-12%
CCc1nnc(NC(=O)c2nc(S(=O)(=O)Cc3ccc(C)cc3)ncc2Cl)s1,.,.,.,.,.,22µM*
O=C(NCc1ccncc1)c1ccc(Oc2ccccc2)cc1,0%[10 µM],7,3%,11µM*,-7%,-26%
Cc1ccc(C(=O)O/N=C/c2c(C(F)(F)F)nn(C)c2Sc2ccc(Cl)cc2)cc1,-3%,-3,1%,13µM*,3%,-4%
Cc1cccc(-n2c(=O)[nH]c3c(C(N)=O)nc(-c4ccccc4Cl)nc32)c1,-31%,1,2%,-20%,1.8µM*,0%
CC(=O)OC[C@@]1(O)C[C@]23CCC4c5ccoc5CC[C@@]4(C)C2CCC1C3 (stereo partly specified),.,-1,-1%,.,-5%,-3%
CN1CCN(CCC(=O)N/N=C/c2ccccc2F)CC1,16%[10 µM],3,-10%,-8%[9.22 µM],5%,6%
COCCNC(=O)C1(C(F)(F)F)C/C(=C/CCO)CCCO1 (stereo unspecified),.,2,.,.,.,-3%
CC1(C)CC(=O)c2cc(C(=O)NC3CCSC3=O)c(=O)n(-c3ccccc3)c2C1 (stereo unspecified),-2%,-5,.,10%,-22%,10%
COc1cccc2c1C(=O)c1c(O)c3c(c(O)c1C2=O)C[C@@](O)(C(=O)CO)C[C@@H]3O[C@H]1C[C@H](N)[C@H](O)[C@H](C)O1,-88%,-40*,2.8µM*,.,?,-4%
CN(C)CCOc1nc(-c2ccccc2)nc2c1oc1ccccc12,-44%,-2,-2%,22µM*,-5%,-11%
Cc1cccc(C(=O)Nc2nnc(S(=O)(=O)N(C)Cc3ccco3)s2)c1,.,.,.,.,.,89µM*!
O=C(NCCS(=O)(=O)N1CCN(c2ccccc2F)CC1)c1cccs1,.,.,.,.,.,2%
O=C(CSC1=NCCS1)c1ccc(Cl)cc1,-42%,2,1%,2%,-4%,79µM*
CCC1CCCCN1S(=O)(=O)c1ccc(C(=O)Nc2nnc(-c3ccccc3Cl)o2)cc1 (stereo unspecified),29%[10 µM],5,-1%,7.9µM*,-17%,10%
Cc1cc(C)cc(Nc2nc3ccccc3n3cnnc23)c1,.,.,.,.,.,22%
Cc1nc(N2CCOCC2)nc(N2CCCCC2C)c1[N+](=O)[O-] (stereo unspecified),-12%[10 µM],3,-8%,6%[9.22 µM],-2%,3%
O=C(CSc1nc2ccccc2nc1Cc1ccccc1F)Nc1cccc(C(F)(F)F)c1,.,.,.,.,.,-9%
COc1ccc(CCNCC(C)c2ccccc2)cc1 (stereo unspecified),.,1,.,.,.,-7%
CC(=O)NC1(c2ccc(F)cc2)CCN(C(=O)Nc2ccc(F)cc2F)CC1,-97%[10 µM],0,19%,3.2µM*,6%,4%
CCOc1ccc(C(=O)c2ccc(OC)c(O)c2O)cc1,5%,-24,5%,.,25µM*,?
CC(=O)N(C(C)=O)c1ncc2c([nH]c3ccccc32)c1C#N,-5%,-1,-3%,3.2µM*,?,?
Cc1nc2ccccn2c(=O)c1CCN1CCC(C(=O)c2ccc(F)cc2)CC1,-29%,-1,4%,11%,?,1%
SMILES,HTT ATP protect,FBPA coupling cs,RGS12 GoLoco inh,HTT aggregate,JMJD2E inh,VDR inhibitor
CCc1c(C)nc2ncnn2c1NCCc1ccc(Cl)cc1,10%[10 µM],-3,9%,-19%[9.22 µM],2%,-11%
CCn1c(C)cs/c1=N\S(=O)(=O)c1ccccc1,.,.,.,.,.,-23%
CN(C)c1cc[n+](CC(=O)c2ccc(-c3ccccc3)cc2)cc1,-77%,2,8%,16µM*,1%,-5%
Cc1c2cccc(Sc3ccccc3)c2c2c3c(cccc13)[S+](c1ccccc1)C2 (stereo unspecified),2%[10 µM],.,7%[14.2 µM],.,.,.
Clc1ccccc1-c1cc(NCc2ccccc2)ncn1,-33%,-2,5%,.,.,45µM*
O=S(=O)(NCC1CCN(c2ccc(S(=O)(=O)N3CCOCC3)cc2)CC1)c1ccc(F)cc1,.,0,.,.,.,-24%
CCOC(=O)c1c(-c2ccccc2)csc1NC(=O)c1cc(-c2ccc(Br)cc2)on1,.,.,.,.,.,79µM*
Cc1ccc(NC(=S)NCC(C)CSc2ccc(Cl)cc2)cc1 (stereo unspecified),-167%,0,4%,25µM*,2%,-9%
C=CCOc1ccccc1CNc1cccc(F)c1,-17%[10 µM],-2,9%,11%,6%,10%
COCCN1C(=O)C(O)=C(C(=O)c2ccco2)C1c1cccc(Oc2ccccc2)c1 (stereo unspecified),-6%[10 µM],9,.,3%,-16%,2%
O=S(=O)(c1ccc(Cl)cc1)c1snnc1-c1ccccc1,-121%,-9,-2%,15%[9.22 µM],8%,-2%
CCN(CCO)c1ccc(NC(=S)Nc2cccc(S(=O)(=O)N(C)C)c2)cc1,-23%,-41*,1%,27%,?,?
O=C(O)c1cc2c(ccc3ccccc32)o1,-36%,-3,.,18µM*,?,-6%
O=C(CSc1c2c(nc3ccc(Cl)cc13)CCCC2)N1CCN(C(=O)c2ccco2)CC1,20µM*,.,.,.,.,?
Nc1ccc(C(=O)O)c(O)c1 (tested in a mixture with another compound),-83%,-5,28µM*,.,.,.
CCN1CCN(c2ccc(N=Cc3ccc(O)cc3O)cc2)CC1,.,-4,14%,.,14µM*,18%
CCOC(=O)c1c(C)n(C)c2ccc(O)c(CN3CCC(C)CC3)c12,-25%[10 µM],1,-3%,12%,1%,89µM*
NC(=O)C(=CNc1nc(-c2ccc(Cl)c(Cl)c2)cs1)C(N)=O,-7%[10 µM],-18,-6%,-1%[9.22 µM],7.9µM*,.
O=[N+]([O-])c1ccc(/C=N/n2cnc3ccccc32)s1,.,2,-2%,16µM*,0%,-3%
Cc1cccc(NC(=O)CC2SC(=O)N(c3ccccc3)C2=O)c1 (stereo unspecified),-21%,4,6%,17%,-5%,?
Nc1[nH]c(N=NC(=O)c2ccccc2)c2ccccc12,-28%[10 µM],-7,9%,-10%,3%,7%
N#CC1=C(SCC(=O)Nc2cccc3cccnc23)NC(=O)C(C#N)C12CCCCC2 (stereo unspecified),-28%[0.074 µM],-36*,3%,-33%,-8%,19%
CCOC(=O)c1c(-c2ccc(C)cc2)csc1NC(=O)CCN1CCOCC1,-17%[10 µM],0,-4%,-15%,32µM*,-15%

# From PubChem BioAssay
